Rows were chosen to be rich in hits. Some 32% of all compounds tested hit in one or more screens of this group.
PostGolgi ctrl = yeast control strain growth, post-Golgi counter-screen; efflux-deficient yeast background strain, growth absorbance A615, 16 h; inhibition, % at 10 µM; 98,000 tested, 5% active; AID 738
CYP2C19 inhib = human CYP2C19 inhibition; 96,000 tested, 21% active; inhibition, % at 5 µM; P33261; AID 778; CYP2C19 Supersomes, luciferin-H EGE luminescence, 30 min;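 active = CYP2C19 inhibition above a set limit at 5 µM in the primary screen, cut at about 50% in these data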;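 note: plate controls were negative control wells for no effect and 2.5 mM tranylcypromine positive control for full effect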
Target sequence (P33261 whole entry, looked up): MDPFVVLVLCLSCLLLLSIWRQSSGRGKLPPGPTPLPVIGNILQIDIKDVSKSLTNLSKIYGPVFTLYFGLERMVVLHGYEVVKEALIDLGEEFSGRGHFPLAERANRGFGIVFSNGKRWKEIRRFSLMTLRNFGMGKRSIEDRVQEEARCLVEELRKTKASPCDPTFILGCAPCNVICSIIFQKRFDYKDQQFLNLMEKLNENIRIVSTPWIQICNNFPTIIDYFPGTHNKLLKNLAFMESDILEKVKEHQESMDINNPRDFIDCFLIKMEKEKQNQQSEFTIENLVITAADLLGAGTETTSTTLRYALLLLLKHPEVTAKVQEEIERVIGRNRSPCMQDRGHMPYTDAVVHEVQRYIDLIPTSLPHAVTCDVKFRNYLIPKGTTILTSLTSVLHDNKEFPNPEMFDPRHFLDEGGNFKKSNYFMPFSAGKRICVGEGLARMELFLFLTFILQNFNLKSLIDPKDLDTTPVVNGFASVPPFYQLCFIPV
CYP2C19 activ = cytochrome P450 2C19 (human) activation | P33261 | activation factor at 5 µM | recombinant CYP2C19, luciferin-H EGE luminescence; active compounds read high; 0 = fully inhibited enzyme, 1 = untreated enzyme | 96,000 tested, under 10 active;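 active = activation factor of at least 2 at 5 µM in the primary screen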;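 note: 0 = wells with 2.5 mM tranylcypromine and 1 = vehicle-only wells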
CYP2C9 inhib = inhibitors of human CYP2C9 | inhibition, % at 5 µM | CYP2C9 Supersomes, luciferin-H conversion, luminescence | AID 777 | 96,000 tested, 20% active | P11712;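 active = blocking of liver enzyme CYP2C9 beyond about 50% at 5 µM, limit read from the data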
PostGolgi yeast = growth inhibition of a yeast mutant, post-Golgi transport screen. AID 739. post-Golgi transport phenotypic cell assay. 98,000 tested, 0.9% active. inhibition, % at 10 µM;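 note: yeast cells grown in 1536-well plates; yeast grown about 18 h at 30C before absorbance read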
CYP2C9 activ = activators of human CYP2C9. P11712. recombinant CYP2C9, luciferin-H conversion, luminescence; active compounds read high; factor 1 = untreated enzyme, 0 = blocked. activation factor at 5 µM. 96,000 tested, 1.4% active;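 active = activation factor of 2 or more for CYP2C9 at a 5 µM dose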;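 note: 0 = sulfaphenazole-blocked wells and 1 = vehicle-only wells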
* hit, by the source's call; x = no result given. Cut-off read from the data, not from the text of the source, unless noted: active = inhibition above about 30%; inactive = the rest.

SMILES | PostGolgi ctrl | CYP2C19 inhib | CYP2C19 activ | CYP2C9 inhib | PostGolgi yeast | CYP2C9 activ
COc1cc(OC)cc(C(=O)N2CCCc3ccccc32)c1 | 6.0 | 76.3* | 0.2 | 23.6 | -6.0 | 0.8
COC(=O)N1CCN(S(=O)(=O)c2ccc(F)cc2)CC1 | 1.6 | x | x | x | 5.3 | x
COc1cc(C2C3C(=O)N(c4ccc(F)cc4)C(=O)C3ON2c2ccccc2)ccc1O (configuration not stated) | -2.1 | 41.8 | 0.6 | 53.3* | 1.4 | 0.5
Cc1nc2ccccc2n1CC(=O)N/N=C\c1ccccn1 | 4.1 | -10.1 | 1.1 | -1.8 | 1.6 | 1
CCc1nc2oc3ccccc3c(=O)c2c(=O)n1Cc1ccccc1 | 2.9 | 3.4 | 1 | 4.3 | 0.6 | 1
C#CCSc1nnc(-c2ccc(OC)cc2)o1 | 16.3 | 15.7 | 0.8 | -2.0 | 22.6 | 1
CCCCC(=O)Nc1cc(NC(=O)CC)ccc1Cl | 2.3 | 7.4 | 0.9 | 6.5 | 4.5 | 0.9
c1coc(CNc2nc3nonc3nc2NCc2ccco2)c1 | 9.1 | 3.9 | 1 | 30.5 | -7.1 | 0.7
Cc1ccc(N2C(=O)C3Sc4[nH]c(=O)sc4C(c4ccccc4)C3C2=O)cc1 (configuration not stated) | 5.2 | 36.9 | 0.6 | 42.7 | -15.2 | 0.6
O=C(NCc1ccc(N2CCCC2=O)cc1)Nc1ccccc1 | -6.0 | 20.7 | 0.8 | 33.6 | 2.8 | 0.7
CC(C)CCn1c(SCCN2CCOCC2)nc2c1c(=O)[nH]c(=O)n2C | -3.9 | 17.9 | 0.8 | 85.3* | 29.4 | 0.1
c1cnc(Oc2ccc3oc4ccccc4c3c2)nc1 | 3.8 | 62.7* | 0.4 | -11.2 | 1.4 | 1.1
CCCN(CCC)S(=O)(=O)c1ccc(NS(=O)(=O)c2ccc(F)cc2)cc1 | 0.0 | 45.5 | 0.5 | 92.5* | 1.1 | 0.1
CCn1c(C(=O)N2CCCC(C(=O)NCCc3ccc(C)cc3)C2)cc2sccc21 (configuration not stated) | -1.2 | 24.9 | 0.8 | 50.0* | -8.7 | 0.5
Cc1cc(NC(c2cccnc2)c2ccc3cccnc3c2O)no1 (configuration not stated) | -5.2 | 30.1 | 0.7 | 34.2 | -3.5 | 0.7
COc1ccc(OCC(=O)Nc2nc3ccccc3[nH]2)cc1 | 0.3 | -4.9 | 1 | -7.2 | -1.3 | 1.1
COC(=O)c1ccccc1NC(=O)C1CCN(C(=O)c2cc(OC)c(OC)c(OC)c2)CC1 | 7.6 | 18.5 | 0.8 | 91.1* | 11.4 | 0.1
C/C=C/c1ccccc1OCc1ccc(C(=O)OC)o1 | 5.5 | 27.0 | 0.7 | 22.5 | 2.9 | 0.8
CC1CCN(CC(=O)Nc2ccccc2C#N)CC1 | -1.3 | 75.2* | 0.2 | 30.9 | -5.8 | 0.7
COc1ccc2oc(=O)c(C(=O)N3CCc4ccccc43)cc2c1 | -3.2 | 0.5 | 1 | -117.4 | 3.7 | 2.2*
Cc1cc(C)n(C(=O)CCCC(=O)n2nc(C)cc2C)n1 | -1.6 | 18.2 | 0.8 | -20.1 | 1.4 | 1.2
CCCCn1cnc2c(cnn2-c2ccc(F)cc2)c1=O | 5.3 | 43.4 | 0.6 | 56.0* | -8.3 | 0.4
COc1ccc(OC)c(C(c2nnnn2C2CCCC2)N2CCN(c3ccc(F)cc3)CC2)c1 (configuration not stated) | 6.4 | 81.1* | 0.2 | 63.3* | -10.4 | 0.4
CCOc1cccc2cc(C(=O)N3CCN(C/C=C/c4ccccc4)CC3)c(=O)oc12 | 15.4 | x | x | x | 2.7 | x
CCOC(=O)c1ccccc1NC(=O)c1ccccc1NS(C)(=O)=O | 11.8 | 55.2* | 0.4 | 74.0* | -2.2 | 0.3
SMILES | PostGolgi ctrl | CYP2C19 inhib | CYP2C19 activ | CYP2C9 inhib | PostGolgi yeast | CYP2C9 activ
CS(=O)(=O)N(CC(=O)N1CCN(c2ccc(F)cc2)CC1)c1cccc(Cl)c1 | -3.5 | 37.1 | 0.6 | -139.3 | 2.7 | 2.4*
Cc1cc(NS(=O)(=O)c2cccs2)no1 | 6.7 | -7.4 | 1.1 | -13.4 | -2.4 | 1.1
CCCc1c(C)[nH]c2ccc(NC(C)=O)cc2c1=O | 3.8 | 6.1 | 0.9 | 42.6 | -3.1 | 0.6
Cc1ccc(Nc2ncnc3c2oc2ccccc23)cc1 | 14.5 | 53.4* | 0.5 | 31.7 | 1.7 | 0.7
Nc1nc2ccc(Oc3ccccc3)cc2s1 | 32.3* | 67.5* | 0.3 | 71.1* | 10.4 | 0.3
CCOC(=O)c1c(C)[nH]c(C(=O)Cn2nnc(-c3ccccc3)n2)c1C | -8.0 | 58.9* | 0.4 | 47.9 | -7.3 | 0.5
COc1ccc(C)cc1S(=O)(=O)N(CC(=O)N1CCCC1)c1ccccc1 | 4.5 | 13.6 | 0.9 | 89.3* | -9.9 | 0.1
CC(=O)Nc1ccc2c(c1)CCCN2C(=O)c1ccccc1 | 2.5 | 19.0 | 0.8 | 3.3 | 0.3 | 1
CCCn1c(SCC(=O)NCCc2ccccc2)nnc1-c1cccnc1 | -0.3 | 4.2 | 1 | -13.1 | 2.0 | 1.1
CCOC(=O)c1sc(NC(=O)CN2C(=O)c3cccc4cccc(c34)C2=O)nc1C | 2.3 | 9.0 | 0.9 | 24.6 | 25.2 | 0.8
CN(C)NC1CCS(=O)(=O)C1 (configuration not stated) | 6.7 | -3.6 | 1 | -5.7 | -2.5 | 1.1
CCCOc1ccc(C(=O)N2CCCc3ccccc32)cc1 | 16.4 | 93.1* | 0.1 | 69.1* | 4.7 | 0.3
Cc1ccc(C)c2[nH]c(=O)c(CN(Cc3ccco3)C(=O)Nc3ccccc3)cc12 | 41.8* | 26.3 | 0.7 | 39.9 | -6.0 | 0.6
CN(CC(=O)N1CCN(c2cccc(Cl)c2)CC1)S(=O)(=O)c1cccs1 | 6.0 | 81.5* | 0.2 | 80.7* | -26.1 | 0.2
Cc1ccc(-n2c(C)cc(C)c(C#N)c2=O)cc1Cl | -0.6 | 11.9 | 0.9 | 8.1 | -1.2 | 0.9
Cc1nc2ccccc2c2c1C(=O)N(Cc1cccnc1)C2=O | 11.1 | 97.2* | 0 | 46.3 | 3.6 | 0.5
COc1cc2c(cc1NS(=O)(=O)N1CCCC1)oc1ccccc12 | 49.4* | 82.0* | 0.2 | -95.0 | 21.3 | 2*
COc1ccc(NC(=O)CN(C)S(=O)(=O)c2cccc3cccnc23)cc1 | 17.2 | 69.6* | 0.3 | 89.5* | 8.8 | 0.1
CC(=O)Nc1ccc(S(=O)(=O)N2CCN(C(=O)CCC3CCCC3)CC2)cc1 | 0.0 | -3.0 | 1 | 11.5 | 2.9 | 0.9
O=C(c1ccc(COc2ccccc2Br)cc1)N1CCCCC1 | 26.9 | 18.7 | 0.8 | -41.0 | -5.1 | 1.4
COC(=O)c1sc2cc(C(F)(F)F)cnc2c1-c1ccccc1 | 44.5* | 26.7 | 0.7 | 58.8* | 8.1 | 0.4
CS(=O)(=O)n1nc(-c2ccc(Cl)cc2)nc1SCc1ccccc1 | 5.2 | 51.3* | 0.5 | 68.6* | -1.0 | 0.3
CCOc1ccccc1C(=O)N1CCCCC1C (configuration not stated) | 2.4 | 68.9* | 0.3 | 58.0* | -5.2 | 0.4
